Data from ChEMBL document CHEMBL2218924, “A broad activity screen in support of a chemogenomic map for kinase signalling research and drug discovery” (Biochem J, 2013).

Tests used:
[1] = target: T1, Aurora kinase C (Homo sapiens) (UniProt Q9UQB9); conditions: at 1 µM
T1 sequence (whole entry): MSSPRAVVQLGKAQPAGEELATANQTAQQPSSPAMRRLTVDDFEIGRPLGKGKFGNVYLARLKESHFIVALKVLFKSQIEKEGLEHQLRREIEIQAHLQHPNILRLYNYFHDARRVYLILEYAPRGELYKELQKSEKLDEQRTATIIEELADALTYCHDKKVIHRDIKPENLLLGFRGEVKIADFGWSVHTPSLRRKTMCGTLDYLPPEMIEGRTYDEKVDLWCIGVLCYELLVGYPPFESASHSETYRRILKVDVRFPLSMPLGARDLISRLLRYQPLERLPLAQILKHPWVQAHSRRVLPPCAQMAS

[2] = target: T1, Aurora kinase C (Homo sapiens); conditions: at 10 µM
[3] = target: Tyrosine-protein kinase receptor UFO (Homo sapiens) (UniProt P30530); conditions: at 1 µM
Chain of Tyrosine-protein kinase receptor UFO (Homo sapiens) (P30530 whole entry): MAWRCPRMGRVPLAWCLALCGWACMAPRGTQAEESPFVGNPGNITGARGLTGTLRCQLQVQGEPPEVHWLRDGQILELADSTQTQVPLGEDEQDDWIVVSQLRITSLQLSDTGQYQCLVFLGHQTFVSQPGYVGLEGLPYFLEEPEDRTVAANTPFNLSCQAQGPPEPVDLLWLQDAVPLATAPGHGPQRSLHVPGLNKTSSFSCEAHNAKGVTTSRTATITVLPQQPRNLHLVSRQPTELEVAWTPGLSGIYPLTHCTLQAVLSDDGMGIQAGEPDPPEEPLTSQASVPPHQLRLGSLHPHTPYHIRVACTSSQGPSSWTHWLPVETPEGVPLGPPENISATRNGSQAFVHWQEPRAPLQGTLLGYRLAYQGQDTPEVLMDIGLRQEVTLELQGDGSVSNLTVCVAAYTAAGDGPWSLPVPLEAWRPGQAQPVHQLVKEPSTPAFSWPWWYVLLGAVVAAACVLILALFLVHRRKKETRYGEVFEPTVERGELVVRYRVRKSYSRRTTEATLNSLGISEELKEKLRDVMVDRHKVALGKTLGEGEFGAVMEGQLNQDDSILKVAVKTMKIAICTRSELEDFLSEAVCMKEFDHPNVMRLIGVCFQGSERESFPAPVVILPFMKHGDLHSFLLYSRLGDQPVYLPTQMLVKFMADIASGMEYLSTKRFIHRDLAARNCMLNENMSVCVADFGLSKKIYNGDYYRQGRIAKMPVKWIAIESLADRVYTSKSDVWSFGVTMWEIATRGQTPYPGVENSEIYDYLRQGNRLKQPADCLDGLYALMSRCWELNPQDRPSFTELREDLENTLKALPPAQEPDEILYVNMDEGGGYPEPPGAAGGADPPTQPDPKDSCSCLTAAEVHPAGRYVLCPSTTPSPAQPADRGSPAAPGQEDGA

[4] = target: Tyrosine-protein kinase receptor UFO (Homo sapiens) (UniProt P30530); conditions: at 10 µM
[5] = target: Protein-tyrosine kinase 6 (Homo sapiens) (UniProt Q13882); conditions: at 1 µM
Chain of Protein-tyrosine kinase 6 (Homo sapiens) (Q13882 whole entry, looked up): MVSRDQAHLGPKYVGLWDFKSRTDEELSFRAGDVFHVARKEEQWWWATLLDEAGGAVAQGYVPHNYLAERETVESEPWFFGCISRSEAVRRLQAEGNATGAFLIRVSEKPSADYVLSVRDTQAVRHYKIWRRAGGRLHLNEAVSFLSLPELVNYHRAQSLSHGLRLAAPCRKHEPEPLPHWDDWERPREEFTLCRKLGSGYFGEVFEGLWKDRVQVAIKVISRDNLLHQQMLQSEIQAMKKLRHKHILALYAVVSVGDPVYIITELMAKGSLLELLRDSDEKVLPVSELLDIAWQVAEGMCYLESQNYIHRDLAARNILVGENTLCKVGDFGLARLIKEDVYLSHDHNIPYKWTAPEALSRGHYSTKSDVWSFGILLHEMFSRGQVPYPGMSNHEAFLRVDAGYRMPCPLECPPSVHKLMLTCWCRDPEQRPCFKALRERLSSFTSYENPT

[6] = target: Protein-tyrosine kinase 6 (Homo sapiens) (UniProt Q13882); conditions: at 10 µM
[7] = target: Tyrosine-protein kinase BTK (Homo sapiens) (UniProt Q06187); conditions: at 1 µM
Chain of Tyrosine-protein kinase BTK (Homo sapiens) (Q06187 whole entry): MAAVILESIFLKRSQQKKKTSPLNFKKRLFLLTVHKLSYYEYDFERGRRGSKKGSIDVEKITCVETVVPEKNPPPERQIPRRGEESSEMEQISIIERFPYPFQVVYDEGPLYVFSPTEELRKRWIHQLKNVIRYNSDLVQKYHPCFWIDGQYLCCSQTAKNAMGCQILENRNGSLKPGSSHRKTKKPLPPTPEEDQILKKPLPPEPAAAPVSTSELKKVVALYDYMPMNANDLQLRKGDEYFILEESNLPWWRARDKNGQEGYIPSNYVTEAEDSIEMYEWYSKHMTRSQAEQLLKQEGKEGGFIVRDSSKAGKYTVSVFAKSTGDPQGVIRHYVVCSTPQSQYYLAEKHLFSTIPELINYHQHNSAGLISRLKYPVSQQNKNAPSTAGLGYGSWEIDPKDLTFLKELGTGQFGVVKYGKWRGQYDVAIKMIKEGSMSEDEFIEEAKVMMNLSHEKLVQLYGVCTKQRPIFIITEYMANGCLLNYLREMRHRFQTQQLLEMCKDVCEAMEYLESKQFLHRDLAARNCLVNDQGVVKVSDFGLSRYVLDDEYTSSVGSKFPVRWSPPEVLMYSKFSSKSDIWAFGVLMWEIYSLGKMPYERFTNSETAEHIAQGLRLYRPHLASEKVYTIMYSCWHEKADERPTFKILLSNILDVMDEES

[8] = target: Tyrosine-protein kinase BTK (Homo sapiens) (UniProt Q06187); conditions: at 10 µM
[9] = target: Tyrosine-protein kinase Blk (Homo sapiens) (UniProt P51451); conditions: at 1 µM
Chain of Tyrosine-protein kinase Blk (Homo sapiens) (P51451 2-505 limits assumed): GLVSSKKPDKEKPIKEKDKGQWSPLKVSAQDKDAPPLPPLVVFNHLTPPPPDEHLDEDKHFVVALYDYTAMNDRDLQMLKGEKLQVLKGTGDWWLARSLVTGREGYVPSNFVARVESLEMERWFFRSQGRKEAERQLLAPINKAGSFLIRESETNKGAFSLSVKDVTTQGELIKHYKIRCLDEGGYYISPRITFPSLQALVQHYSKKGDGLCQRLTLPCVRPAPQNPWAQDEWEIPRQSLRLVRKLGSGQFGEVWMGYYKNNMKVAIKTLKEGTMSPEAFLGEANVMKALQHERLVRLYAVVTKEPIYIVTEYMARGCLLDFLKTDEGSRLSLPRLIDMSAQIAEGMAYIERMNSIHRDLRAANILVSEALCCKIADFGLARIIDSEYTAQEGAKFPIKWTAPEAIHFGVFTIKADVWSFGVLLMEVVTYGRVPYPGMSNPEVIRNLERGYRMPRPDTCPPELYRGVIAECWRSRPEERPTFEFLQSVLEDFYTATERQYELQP

[10] = target: Tyrosine-protein kinase Blk (Homo sapiens) (UniProt P51451); conditions: at 10 µM

| SMILES | residual activity [1] | residual activity [2] | residual activity [3] | residual activity [4] | residual activity [5] | residual activity [6] | residual activity [7] | residual activity [8] | residual activity [9] | residual activity [10] |
| --- | --- | --- | --- | --- | --- | --- | --- | --- | --- | --- |
| Cc1ccc(NC2=CC(=O)c3sc(C)nc3C2=O)cc1 | 85% | 85% | 103% | 112% | 111% | 108% | 93% | 86% | 112% | 96% |
| c1ccc(-c2n[nH]cc2-c2ccnc3ccccc23)nc1 | 100% | 66% | 65% | 80% | 93% | 37% | 102% | 100% | 102% | 59% |
| COc1cc2ncnc(N3CCN(C(=O)Nc4ccc(Oc5ccccc5)cc4)CC3)c2cc1OC | 71% | 25% | 71% | 60% | 98% | 98% | 92% | 112% | 100% | 72% |
| O=C(Nc1cccc(Nc2nccc(Nc3cccc(C(F)(F)F)c3)n2)c1)C1CC1 | 69% | 62% | 79% | 81% | 40% | 46% | 53% | 6% | 77% | 57% |
| Cc1nc(-c2ccccc2)c(-c2ccncc2)o1 | 93% | 81% | 112% | 79% | 59% | 43% | 91% | 83% | 95% | 80% |
| N#C/C(=C(\N)Sc1ccc(N)cc1)c1ccccc1C(F)(F)F | 84% | 83% | 96% | 73% | 105% | 114% | 91% | 93% | 90% | 79% |
| Oc1c2ccccc2c2c3c(cccc13)N=N2 | 9% | 4% | 50% | 17% | 95% | 95% | 88% | 57% | 97% | 45% |
| CO[C@@H]1[C@H](N(C)C(=O)c2ccccc2)C[C@H]2O[C@]1(C)n1c3ccccc3c3c4c(c5c6ccccc6n2c5c31)C(=O)NC4 | 62% | 20% | 14% | 9% | 98% | 93% | 60% | 35% | 7% | 5% |
| O=Nc1c(-c2c(O)[nH]c3ccccc23)[nH]c2ccccc12 | 61% | 49% | 17% | 8% | 91% | 23% | 31% | 4% | 11% | 0% |
| O=C1c2ccccc2-[n+]2ccc3c([nH]c4ccccc43)c21 | 83% | 72% | 73% | 62% | 97% | 80% | 94% | 87% | 95% | 76% |
| Oc1ccc(-c2nc(-c3ccc(F)cc3)c(-c3ccncc3)[nH]2)cc1 | 113% | 95% | 121% | 83% | 49% | 5% | 108% | 77% | 109% | 44% |
| CC(=O)c1ccc(N2CCOCC2)cc1O | 106% | 84% | 110% | 85% | 108% | 107% | 91% | – | – | – |
| CC[n+]1c(/C=C/N(C)c2ccccc2)n(-c2ccccc2)c2ccc(-c3nc4ccccc4s3)cc21 | 107% | 93% | 134% | 58% | 109% | 94% | 87% | 58% | 100% | 55% |
| Ic1cccc(CSc2nnc(-c3ccncc3)o2)c1 | 79% | 74% | 74% | 60% | 105% | 96% | 79% | 95% | 87% | 61% |
| COc1cccc(-c2cc(=O)c3ccccc3o2)c1N | 99% | 94% | 119% | 111% | 105% | 105% | 94% | 100% | 114% | 103% |
| COc1cc2ncnc(Nc3ccc(NC(=O)c4ccccc4)cc3)c2cc1OC | 44% | 4% | 99% | 40% | 35% | 10% | 90% | 68% | 20% | 2% |
| O=C1NC(=O)/C(=C\c2ccc3nccnc3c2)S1 | 106% | 59% | 75% | 54% | 99% | 103% | 99% | 93% | 114% | 79% |
